# Measurements taken from PubChem BioAssay (NCI).
# The panel holds about 83,000 compounds, 20% with a hit somewhere; the sample as a whole holds those more often.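 Single-concentration screen, 48 h exposure, 96-well plates. Endpoint: percent growth. Below 10 = active.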 A number with no mark means an inactive call. The source made the active and inactive calls.
# Key:
# Test in all cases: NCI-60 one-dose screen, 48 h (100 = growth as untreated, 0 = no growth, -100 = all killed)
# Conditions in all cases: 10 µM unless noted
# [1] = tested on: SN12C renal
# [2] = tested on: UO-31 renal
# [3] = tested on: ACHN renal
# [4] = tested on: CAKI-1 renal
# [5] = tested on: A498 renal
# [6] = tested on: CCRF-CEM leukemia
# [7] = tested on: MOLT-4 leukemia
# [8] = tested on: SR leukemia
# [9] = tested on: TK-10 renal
Structure (SMILES),growth [1],growth [2],growth [3],growth [4],growth [5],growth [6],growth [7],growth [8],growth [9]
COc1cc(/C=C/C(=O)c2c(-c3ccc(F)cc3)nc3sc(C)nn23)cc(OC)c1OC,35.9%,21.5%,24.6%,15.2%,85.2%,-9.53% (active),13.4%,4.81% (active),–
CCN(CC)c1ccc(C(O)C2=CC(=O)c3ccccc3C2=O)cc1 (configuration not stated),-28.1% (active),22.7%,-58.8% (active),–,6.3% (active),–,7.92% (active),-5.59% (active),-31.4% (active)
C=C1c2c(C)nn(-c3ccc(C#CCOC4OC(CO)C(O)C(O)C4O)cc3)c2N(C)C23C[C@H]1C1(C)c4c(C)nn(-c5ccc(C#CCOC6OC(CO)C(O)C(O)C6O)cc5)c4N(C)C(C)(C[C@H]12)C3 (some centres not stated),8.29% (active),21.1%,27.7%,-29.8% (active),4.38% (active),-30.2% (active),-14.9% (active),6.31% (active),–
O=C(/C(=C/c1cccc([N+](=O)[O-])c1)c1ccccc1)c1ccccc1,35.6%,48.8%,40.1%,47.7%,66.2%,1.9% (active),4.09% (active),4.42% (active),–
COc1cc(/C=C/C(=O)c2c(-c3ccc(Cl)cc3)nc3sc(C)nn23)cc(OC)c1OC,78.3%,51.2%,73.8%,93.7%,85.5%,32.5%,48.3%,26.1%,–
Cc1cc([N+](=O)[O-])c(C)cc1C(=O)O,105%,85.4%,–,97.4%,96.6%,104%,112%,–,105%
CC1(C)OC(=O)C(=Cc2ccccc2Br)C(=O)O1,96.6%,92.2%,102%,94.8%,105%,98.2%,99.5%,79.7%,–
COc1cccc2c1O/C(=C\c1c([N+](=O)[O-])ncn1C)C2=O,104%,78.7%,89%,92.8%,100%,-7.36% (active),85.3%,62.8%,–
CCC1(c2ccccc2)Oc2ccccc2-n2c(C#N)c3ccccc3c2C1=O (configuration not stated),95.6%,86.6%,96.5%,100%,97%,95.6%,91%,89.2%,–
c1cnc2n[nH]c(Nc3ncnc4c3sc3ncccc34)c2c1,99.7%,98.5%,97.8%,104%,91.3%,88.6%,97.9%,101%,–
O=C(Nc1nc(-c2ccccc2)cs1)c1cc(O)c(O)c(O)c1,50.5%,24.6%,40.3%,26.4%,85.9%,9.11% (active),17.1%,8.07% (active),–
COc1cc2c(C#N)n3c(c2cc1OC)C(=O)C(c1ccccc1)Oc1ccccc1-3 (configuration not stated),37.2%,15.8%,54.3%,65.6%,52.4%,17.1%,63.4%,12.5%,–
COc1ccc(/C=C(\C#N)c2ccccc2)cc1,86.6%,85.6%,97.3%,78.2%,79.4%,93.1%,96.1%,55.7%,–
